Source: PubChem BioAssay AID651821 (The Scripps Research Institute Molecular Screening Center, 2012)
Where “and” joins values, the source holds several entries; their conditions need not be identical. Equal values may be shown once. About 4,700 (1.3%) of roughly 370,000 compounds were called active. The sample as a whole holds a higher share of actives than the screen did. Values without a mark were called inactive.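 Rule for the calls: active = inhibition above the plate cutoff, the mean of all test compounds on that plate plus 3 SD (cut at about 35% in these data); inactive = the rest.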

assay: small molecules binding CAG repeat RNA – biochemical, fluorescence, primary screen (AID 651821); details: r(CAG) RNA repeat, TO-PRO-1 dye displacement fluorescence; at 3 µM; active compounds read high;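 note: 0% = DMSO alone and 100% = 100 µM mitoxantrone as full dye displacement; higher means more dye released from RNA so lower well fluorescence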

Row | Structure (SMILES) | inhibition
1 | COc1ccccc1-c1nnc(NC(=O)c2ccc3ncsc3c2)o1 | 10.6%
2 | COc1cc(NS(=O)(=O)c2ccc(NC(=S)NC(=O)c3ccccc3)cc2)nc(OC)n1 | 24.5%
3 | COc1ccc(C2CC=C(C(=O)O)C(c3ccccc3F)N2S(=O)(=O)c2ccc(C)cc2)cc1OC (stereo not drawn) | 24.2%
4 | Cc1ccc(S(=O)(=O)Nc2nc3ccccc3s2)cc1[N+](=O)[O-] | 45% (active)
5 | COC(=O)[C@]1(C#N)CC(=O)N(CC2CCCCC2)[C@@H]1c1ccccc1 | 0.85%
6 | Cc1ccc(CSCC(N)C(=O)O)cc1 (stereo not drawn) | 5.4%
7 | CCN(CC)C(=O)CC[C@H]1CC[C@]2(CCCN(Cc3ccc(Cl)cc3)C2)O1 | -2.21%
8 | CC1=CC2=NC(=O)/C(=C/c3coc4ccccc4c3=O)C(=N)N2O1 | -66.6%
9 | CCn1c2ccccc2c2cc(NC(=O)CSc3nnc(-c4ccccc4)n3-c3ccc(C)cc3)ccc21 | 11.4%
10 | CCc1ccc(NC(=O)CCNS(=O)(=O)c2cccs2)cc1 | -0.02%
11 | CCCc1cc(=O)[nH]c(SCC(=O)N2C(C)CCCC2C)n1 (stereo not drawn) | -1.93%
12 | COCCNC(=S)N(C)[C@H]1C[C@H]2c3[nH]c4ccccc4c3CCN2C[C@H]1[C@H](C)O | 0.81%
13 | COc1ccc(C(C(=O)NCc2ccccc2)n2c(=O)c(-c3ccccc3)nc3ccccc32)cc1 (stereo not drawn) | 7.82%
14 | CCOC(=O)c1nnn(CC(=O)Nc2cccc(F)c2)c1C(=O)OCC | -2.22%
15 | Cc1cc2nc(-c3ccco3)c(Cc3cccc(F)c3)n2c(C)c1Br | 37% (active)
16 | O=C(NC1CCC1)c1ccc(C#Cc2cccc(F)c2)c[n+]1[O-] | 1.31%
17 | Fc1ccc2cnc(-c3ccccc3)cc2c1 | 2%
18 | O=[N+]([O-])c1cc(Br)c(O)c(/C=N/Nc2nc3ccccc3s2)c1 | 64.1% (active)
19 | COc1ccc(-c2csc3ncnc(Oc4ccc5c(C)cc(=O)oc5c4)c23)cc1 | 0.56%
20 | CC(C)N1CCCCC(NC(=O)C(C)(C)C)C1=O (stereo not drawn) | 0.73%
21 | Cc1ccc(Cn2cc(CN3[C@@H](C)COc4cc(Br)ccc4S3(=O)=O)nn2)cc1 | 3.68%

Row | Structure (SMILES) | inhibition
22 | CCOC(=O)[C@]12CCCC3=C1N(CCC3)C(=O)[C@@H](CC(=O)N1CCSCC1)C2 | -0.18%
23 | O=[N+]([O-])c1ccc(NS(=O)(=O)c2ccccc2)c(Cl)c1 | 6.07%
24 | O=C(c1ccc2c(c1)OCO2)N1CCNc2ccccc2C1 | 2.38%
25 | CC1(C(=O)NS(=O)(=O)c2ccc3ccccc3c2)CCN1C(=O)C1(c2ccc(Cl)cc2)CCC1 (stereo not drawn) | 68.5% (active)
26 | COc1ccc(N2CCN(CCNS(=O)(=O)c3ccc(C(C)(C)C)cc3)CC2)cc1 | -0.11%
27 | O=C(NCCc1c[nH]c2ccccc12)OCc1cn(-c2c(F)cccc2F)nn1 | 0.36%
28 | Cc1ccc(Cn2cc(CN3[C@@H](CC(C)C)COc4ccc(Cl)cc4S3(=O)=O)nn2)cc1 | 2.98%
29 | O=C1OC(NC(=O)c2ccccc2)C(N2CCOCC2)=C1Cl (stereo not drawn) | -0.63%
30 | COc1ccc(CN(CCN2CCOCC2)C(=O)c2ccc(C)cc2)cc1OC | 1.93%
31 | COC(=O)[C@H](C(C)C)N(CCc1cn(Cc2ccccc2)nn1)S(=O)(=O)c1ccc(F)cc1Br | 3.36%
32 | CSCC[C@H](NC(=O)OC(C)(C)C)C(=O)N/N=C/c1cc2ccc(C)cc2nc1Cl | 3.07%
33 | CCOC(=O)N1C(=O)C[C@](Sc2ccc(C)cc2)(C(=O)OC)[C@H]1c1ccccc1 | -2.71%
34 | CN1CCN(S(=O)(=O)c2cccc(C(=O)N3CCc4ccccc43)c2)CC1 | 0.16%
35 | CCCCOCCCNC(=O)C[C@H]1C[C@@]2(C(=O)OC)C(=C[C@H](C(C)(C)C)O[C@@H]2C)N(CCc2ccc(OC)c(OC)c2)C1=O | 2.98%
36 | CC1(C(=O)NS(=O)(=O)c2ccc(C#N)cc2)CCN1C(=O)c1ccc(C2CCCCC2)cc1 (stereo not drawn) | 46.9% (active)
37 | O=C(C1CCN(S(=O)(=O)c2ccc(Br)s2)CC1)N1CCN(C2CCCCC2)CC1 | -5.64%
38 | COc1ccnc(C(=O)N2CCC(Oc3cccnc3)CC2)c1 | 2.96%
39 | COC(=O)c1c(NC(=O)CN2C(=O)NC(CCc3ccccc3)C2=O)sc2c1CCCCC2 (stereo not drawn) | 10%
40 | Cc1ccc(C(=O)O)c(NC=O)c1OCc1ccccc1 | 0.76%
41 | Cc1ccccc1Nc1nc(N)nc(COC(=O)CCC(=O)c2ccc(F)cc2)n1 | 0.17%
42 | CCOc1cc(/C=C(/C#N)c2ccc(Cl)cc2)cc(Cl)c1OCC(=O)O | 16.7%

Row | Structure (SMILES) | inhibition
43 | CCCCCCCCN1C(=O)[C@@H](CC(=O)NCc2ccccc2)C[C@@]2(C(=O)OC)C1=C[C@H](C(C)(C)C)O[C@@H]2C | 1.31%
44 | Brc1ccc(COCCc2cn(Cc3ccccc3)c3ccccc23)cc1 | 3.73%
45 | COc1ccc([C@H]2OC(=O)C[C@H]2C(=O)N2CCN(c3ccccc3F)CC2)cc1OC | -0.41%
46 | NNc1cccc(C=Cc2ccccc2)cc1=O | 40.1% (active)
47 | COc1ccc(CCNC(=O)CN2CCC(n3nnc4cc(F)ccc43)CC2)cc1OC | -9.88%
48 | O=C(O)CCn1cc(/C=C/C(=O)c2ccc(Cl)cc2)c(-c2cccc(Br)c2)n1 | 82.8% (active)
49 | O=C(/C=C/c1ccc([N+](=O)[O-])o1)NNC(=O)c1ccc(F)cc1 | 7.58%
50 | CC[C@@H](CCC(=O)N(c1ccccc1)c1ccccc1)C1CC1 | 1.63%
51 | CCN1C(=O)/C(=C2/Sc3ccccc3N2CCCS(=O)(=O)O)SC1=S | 51.4% (active) and 69.1% (active)
52 | Cc1ccccc1-c1ccc2c(c1)O[C@@H](CN(C)Cc1ccc(C(=O)O)cc1)[C@@H](C)CN([C@H](C)CO)S2(=O)=O | 51.3% (active)
53 | Cc1ccc(-c2nc(C3CCCN(S(=O)(=O)c4ccc(Br)s4)C3)no2)cc1 (stereo not drawn) | 5.63%
54 | CCOC(=O)c1c(-c2ccc(-c3ccccc3)cc2)csc1NC(=O)CCC(=O)O | 43.3% (active)
55 | CC(C)(C)C(c1nc2ccccc2[nH]1)n1c(Cc2csc3ccccc23)nc2ccccc21 (stereo not drawn) | 6.22%
56 | O=C(c1ccncc1)N1CC[C@H]2[C@H](CCCN2Cc2ccc(F)cc2)C1 | -0.17%
57 | O=S(=O)(NC(=S)Nc1ccccc1)c1ccc(F)cc1 | 1.19%
58 | Cc1ccc(NC(=O)Nc2cc(C)nn2-c2ccccc2)cc1 | 0.22%
59 | O=C(CSc1nnc(SCc2ccc(F)cc2)s1)Nc1ccc(C(=O)O)cc1 | 24.4%
60 | CCN(CC)C(=O)CC[C@@H]1CC[C@]2(CCCN(S(=O)(=O)C3CCCCC3)C2)O1 | -0.19%
61 | O=C(Nc1nnc(-c2ccccc2F)s1)c1ccccc1F | 0.79%
62 | COc1cc(C(=O)Nn2c(CC(C)C)nc3ccccc3c2=O)cc(OC)c1OC | -4.74%
63 | CCn1cc(CN2CCCC(CNS(=O)(=O)Cc3ccccc3)C2)cn1 (stereo not drawn) | 0.88%

Row | Structure (SMILES) | inhibition
64 | COc1ccccc1-n1c(SCC(=O)O)nc2sc3c(c2c1=O)CCC3 | 5.16%
65 | COc1cc(C(=O)Nn2c(O)c(C3=c4ccccc4=NC3=O)sc2=S)ccc1O | 50.1% (active)
66 | O=C(CSCc1ccc([N+](=O)[O-])cc1)Nc1cccc(C(=O)Nc2ccccc2C(=O)O)c1 | 67.2% (active)
67 | Cc1c(-c2ccccc2)n[nH]c1C(=O)N=Nc1c(O)[nH]c2ccccc12 | 36.8% (active)
68 | C=CCSc1nnc2c(n1)-c1cccc3cccc-2c13 | 7.81%
69 | Cc1ccccc1-n1c(SCC(=O)Nc2cccc3ccccc23)nc(O)cc1=O | 42.6% (active)
70 | O=C1Nc2cc(C(=O)N3CCN(c4ccc(F)cc4)CC3)ccc2NC1CSCc1cccc(F)c1 (stereo not drawn) | 14.7%
71 | CCN(CCCNC(=O)C1CCN(S(=O)(=O)c2cnc[nH]2)CC1)c1ccccc1 | 1.6%
72 | CCOC(=O)c1cccc(NC(=O)CN(C)S(=O)(=O)c2ccc(-c3cocn3)s2)c1 | 2.95%
73 | CCc1nnc(NS(=O)(=O)c2ccc(N=Cc3c(C)[nH]n(-c4ccc(C)cc4)c3=O)cc2)s1 | 56.7% (active)
74 | CC1(C(=O)NS(=O)(=O)Cc2cccc(Cl)c2)CCN1C(=O)Cc1ccccc1 (stereo not drawn) | 12.6%
75 | CCOc1ccc(Br)cc1S(=O)(=O)Nc1ccc(S(=O)(=O)Nc2cc(C)on2)cc1 | 14.9%
76 | CCOc1ccc(C(=O)Nc2ccc(S(=O)(=O)Nc3cc(C)on3)cc2)cc1 | 39.1% (active)
77 | CC(C)CNc1cccc2c1S(=O)(=O)N[C@H](C)CO2 | 2.72%
78 | CCN(C(=O)[C@@H](C1CC1)[C@@H](O)c1ccc2ccccc2c1)c1ccccc1 | -1.86%
79 | CC(=O)N1CCCN(C2=Nc3ccccc3Sc3ccccc32)CC1 | -1.49%
80 | C#CCCN([C@H](C(=O)OC)C(C)C)S(=O)(=O)c1ccc(F)cc1Br | 2.16%
81 | COc1ccc(-c2ccccc2C2Cc3nnccc3CN2C(=O)Nc2ccccc2)cc1 (stereo not drawn) | 8.81%
82 | COc1cccc(-c2cc(CNC(=O)[C@@H](Cc3ccccc3)NC(=O)[C@H]3O[C@@H](n4cnc(C(N)=O)n4)[C@H](O)[C@@H]3O)no2)c1 | 6.53%
83 | C=C(Cl)COC(=O)C1C2C=CC(C2)C1C(=O)O (stereo not drawn) | -2.82%
